The nature of assay [1]: Nuclear factor erythroid 2-related factor 2/antioxidant responsive element (Nrf2/ARE) small molecule agonists: qHTS cell viability counter screen in human keratinocytes (AID 1919968; active = well fitted curve in the direction sought with a large enough effect in the repeat runs; an effect the other way counts as inactive or inconclusive; note: nearly all actives have a fitted effect of over 55% in size). The method, boiled down:
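Cytotoxicity was multiplexed with the Nrf2/ARE luciferase assay in the same wells. Stably transfected HaCaT keratinocytes were treated with test compounds for 23 h at 37 C. Cell viability was then measured by CellTiter-Fluor fluorescence.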

In assay [2] the target is KiSS-1 receptor (Homo sapiens) (UniProt Q969F8). Nature of the assay: Human kisspeptin (KISS1R) small molecule agonists, calcium flux assay in KISS1R-HEK293 cells (AID 1920064; active = well fitted curve in the direction sought with a large enough effect in the repeat runs; an effect the other way counts as inactive or inconclusive). The method, boiled down:
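Agonist activity is monitored as intracellular calcium rise in engineered HEK293 cells carrying human KISS1R. Cells are dye-loaded for 1 h at 37 C before compound addition, and fluorescence is recorded for 3 min.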

Assay [3] is described as follows: G protein-coupled receptor (GPCR) small molecule agonists, calcium flux assay: HEK293 wild type cell line counter screen (AID 1920065). The method, boiled down:
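Seed cells, incubate 18 h (37 C, 5% CO2); add calcium dye, 1 h at 37 C; pin-transfer compounds, ATP control or DMSO; read fluorescence 480/540 nm each second for 3 min.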

Assay [4] is described as follows: p53 small molecule agonists, cell-based qHTS assay with human liver microsomes (AID 1963577). The method, boiled down:
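Cells carrying a p53-responsive bla reporter were rested 5 h (37 C, 5% CO2) before compound transfer. Human liver microsomes plus NADPH, 0.5 mg/mL final apiece, supplied metabolism during the 16 h 37 C exposure.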

Assay [5] is described as follows: p53 small molecule agonists, cell-based qHTS assay with rat liver microsomes (AID 1963578). The method in brief: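 Fluorescence from a beta-lactamase reporter under a p53 response element was measured after cells had been incubated 16 h at 37 C with test compound and rat liver microsomes plus NADPH (0.5 mg/mL final each).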
Assay [6] can be described thus: p53 small molecule agonists, cell-based qHTS assay with human liver microsomes: qHTS cell viability counter screen (AID 1963579). Note: nearly all actives have a fitted effect of over 45% in size. The method, boiled down:
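Seed p53RE-bla cells at 4,000 per well; incubate 5 h at 37 C; add compound, human liver microsomes and NADPH; incubate 16 h at 37 C; add CellTiter-Glo; after 30 min at room temperature, read luminescence.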

Assay [7] can be described thus: p53 small molecule agonists, cell-based qHTS assay with rat liver microsomes: qHTS cell viability counter screen (AID 1963580). Note: nearly all actives have a fitted effect of over 45% in size. The method, boiled down:
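After the beta-lactamase ratio was read, CellTiter-Glo was added to the same wells and luminescence measured at 30 min; cells had been treated 16 h at 37 C with compounds, rat liver microsomes and NADPH (0.5 mg/mL final each).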

A short description of assay [8]: p53 small molecule agonists, cell-based qHTS assay: qHTS cell viability counter screen (AID 1963581). Note: nearly all actives have a fitted effect of over 45% in size. The method, boiled down:
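Viability was counter-screened in parallel with the p53 agonist reporter by measuring intracellular ATP luminescence in the same HCT-116 p53RE-bla wells after 16 h compound treatment at 37 C.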

Assay [9] in a line: p53 small molecule agonists, cell-based qHTS assay (AID 1963582; active = well fitted activation curve with a large enough effect in the signal ratio in the repeat runs, not every such curve was filed as active; the % refers to the signal ratio). The method in brief: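 Cells carrying a p53-responsive bla reporter are treated with test compounds for 16 h at 37 C; beta-lactamase activity is then detected with LiveBLAzer B/G FRET substrate after 2 h at room temperature.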
Assay [10] addresses 5-hydroxytryptamine receptor 2A (Homo sapiens) (UniProt P28223). Nature of the assay: 5-hydroxytryptamine receptor 2A (HTR2A) small molecule antagonists, cell-based qHTS assay (AID 1963586). Note: nearly all actives have a fitted effect of over 45% in size. The method in brief:
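CHO cells stably expressing human HTR2A were plated for 18 h at 37 C, then loaded with calcium dye for 1 h. Compounds were preincubated 5 min at room temperature before DOI (4 nM solution) was added. Kinetic fluorescence was read for 3 min.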

The target is the same in assay [11]. As to the kind of experiment: 5-hydroxytryptamine receptor 2A (HTR2A) small molecule agonists, cell-based qHTS assay (AID 1963587). Note: nearly all actives have a fitted effect of over 30% in size. Note: potency is the fitted concentration of half-maximal effect. The method, boiled down: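 CHO cells stably expressing human HTR2A, plated 18 h, loaded with calcium dye 1 h at 37 C. Agonist mode: compounds added and intracellular calcium fluorescence recorded kinetically for 2 min at 1 sec intervals.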

The target of assay [12] is Muscarinic acetylcholine receptor M1 (Homo sapiens) (UniProt P11229). As to the kind of experiment: Cholinergic receptor muscarinic 1 (CHRM1) small molecule antagonists, cell-based qHTS assay (AID 1963588). Note: nearly all actives have a fitted effect of over 40% in size. The method, boiled down: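 Compounds were tested at 15 concentrations in three independent runs. Dye-loaded CHRM1-CHO cells were exposed 5 min at room temperature before stimulation by acetylcholine added at 50nM. Intracellular calcium was read kinetically on FDSS for 3 min.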
Muscarinic acetylcholine receptor M1 (Homo sapiens), sequence (P11229 whole entry, looked up): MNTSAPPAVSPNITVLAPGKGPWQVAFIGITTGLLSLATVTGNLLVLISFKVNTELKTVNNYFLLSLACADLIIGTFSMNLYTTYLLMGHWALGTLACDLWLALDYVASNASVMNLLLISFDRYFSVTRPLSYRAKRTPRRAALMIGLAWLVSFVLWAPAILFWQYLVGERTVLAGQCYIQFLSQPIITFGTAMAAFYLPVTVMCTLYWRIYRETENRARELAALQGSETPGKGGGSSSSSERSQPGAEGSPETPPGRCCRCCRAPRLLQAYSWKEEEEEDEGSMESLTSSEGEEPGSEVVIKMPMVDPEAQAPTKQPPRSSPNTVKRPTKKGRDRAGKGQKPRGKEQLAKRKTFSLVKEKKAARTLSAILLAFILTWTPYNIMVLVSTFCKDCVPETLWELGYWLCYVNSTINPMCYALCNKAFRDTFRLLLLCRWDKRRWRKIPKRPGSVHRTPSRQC

Assay [13] shares this target. Nature of the assay: Cholinergic receptor muscarinic 1 (CHRM1) small molecule agonists, cell-based qHTS assay (AID 1963589). Note: nearly all actives have a fitted effect of over 35% in size. The method in brief: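 Cells were plated and incubated 18 h at 37 C/5% CO2, loaded with calcium dye for 1 h at 37 C, then treated with compounds in DMSO. Fluorescence was recorded kinetically at 1 sec intervals.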
Assay [14] in a line: cAMP Responsive Elements (CRE) small molecule agonists, cell-based qHTS assay (AID 1963590). The method in brief: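 Cells carrying a CRE-driven beta-lactamase reporter (HEK 293T) are seeded, incubated overnight (18 h), and treated with test compounds for 3 h at 37 C; reporter activity is then detected with a FRET substrate after 2 h at room temperature.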
A short description of assay [15]: cAMP Responsive Elements (CRE) small molecule antagonists, cell-based qHTS assay (AID 1963591; active = well fitted inhibition curve with a large enough effect in the signal ratio in the repeat runs, not every such curve was filed as active; the % refers to the signal ratio). The method, boiled down: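 Cells (CRE-bla HEK 293T, DMEM with 10% dialyzed FBS and 25 mM HEPES) are seeded and incubated 18 h. Compounds are added with NKH477 agonist at 0.25 uM final for 3 h, then FRET substrate for 2 h.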
The target in assay [16] is Beta-2 adrenergic receptor (Homo sapiens) (UniProt P07550). As to the kind of experiment: Adrenergic beta2 receptor (ADRB2) small molecule antagonists, cell-based qHTS assay (AID 1963592). Note: series mostly up to about 92 µM; nearly all actives have a fitted effect of over 50% in size. The method, boiled down:
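Assay format: CHO-ADRB2 cells, 18-20hr seeding at 37C/5% CO2, then compound plus 1nM isoproterenol agonist mix for 0.5hr RT. Homogeneous time-resolved fluorescence cAMP detection after 1hr, expressed as 665/615 nm ratio.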

The target of assay [17] is D(2) dopamine receptor (Homo sapiens) (UniProt P14416). Nature of the assay: Dopamine D2 receptor (DRD2) small molecule agonists, cell-based qHTS assay (AID 1963594). Note: nearly all actives have a fitted effect of over 35% in size. The method in brief: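 HEK293 cells stably expressing human DRD2, pre-treated with PDE inhibitor Ro20-1724 (0.1 mM final) and compound 10 min at room temperature, then stimulated with NKH477 (200nM […]) for 30 min. cAMP read by HTRF (665/620 nm).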
D(2) dopamine receptor (Homo sapiens), sequence (P14416 whole entry, looked up): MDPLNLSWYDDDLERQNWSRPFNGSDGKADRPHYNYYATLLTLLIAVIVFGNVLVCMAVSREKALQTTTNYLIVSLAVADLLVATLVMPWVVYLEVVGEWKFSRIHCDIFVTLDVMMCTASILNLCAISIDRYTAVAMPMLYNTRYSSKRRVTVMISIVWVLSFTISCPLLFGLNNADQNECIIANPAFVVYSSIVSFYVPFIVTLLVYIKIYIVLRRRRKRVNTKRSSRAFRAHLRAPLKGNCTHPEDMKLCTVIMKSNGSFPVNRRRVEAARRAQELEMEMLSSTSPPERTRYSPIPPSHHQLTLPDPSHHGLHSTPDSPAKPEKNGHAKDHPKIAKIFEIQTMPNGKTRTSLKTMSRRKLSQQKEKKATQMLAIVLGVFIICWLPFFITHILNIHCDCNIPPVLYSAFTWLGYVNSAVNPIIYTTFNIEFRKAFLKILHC

Assay [18] shares this target. As to the kind of experiment: Dopamine D2 receptor (DRD2) small molecule antagonists, cell-based qHTS assay (AID 1963595; active = well fitted inhibition curve with a large enough effect in the signal ratio in the repeat runs, with a control signal flat; the % refers to the signal ratio). The method, boiled down:
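HEK293 cells stably expressing DRD2, preincubated with 0.1 mM Ro20-1724 and compounds 10 min, were stimulated with 200 nM NKH477 plus 12 nM quinpirole for 30 min at room temperature; cAMP measured by HTRF (665/620 nm).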

The target of assay [19] is Beta-2 adrenergic receptor (Homo sapiens) (UniProt P07550). As to the kind of experiment: Adrenergic beta2 receptor (ADRB2) small molecule agonists, cell-based qHTS assay (AID 1963593).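 Note: CHO cells stably overexpressing human ADRB2.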 The method in brief:
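CHO cells stably over-expressing ADRB2 were plated overnight at 37C, then dosed with compounds plus a stimulation mix containing 100uM IBMX and 25uM Ro-20-1724 for 0.5hr at room temperature. cAMP was measured by HTRF competition, 1hr.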

Drawing on PubChem BioAssay (Tox21), this text covers Potency for 7 molecules.

Records with an inconclusive call do not appear. Some structures have more than one record in an assay (separate samples or runs), and their calls can disagree. Active and inactive are the calls of the source. Unless noted, calls come from the whole dose curve.

5-hydroxytryptamine receptor 2A (Homo sapiens), sequence (P28223 whole entry, looked up): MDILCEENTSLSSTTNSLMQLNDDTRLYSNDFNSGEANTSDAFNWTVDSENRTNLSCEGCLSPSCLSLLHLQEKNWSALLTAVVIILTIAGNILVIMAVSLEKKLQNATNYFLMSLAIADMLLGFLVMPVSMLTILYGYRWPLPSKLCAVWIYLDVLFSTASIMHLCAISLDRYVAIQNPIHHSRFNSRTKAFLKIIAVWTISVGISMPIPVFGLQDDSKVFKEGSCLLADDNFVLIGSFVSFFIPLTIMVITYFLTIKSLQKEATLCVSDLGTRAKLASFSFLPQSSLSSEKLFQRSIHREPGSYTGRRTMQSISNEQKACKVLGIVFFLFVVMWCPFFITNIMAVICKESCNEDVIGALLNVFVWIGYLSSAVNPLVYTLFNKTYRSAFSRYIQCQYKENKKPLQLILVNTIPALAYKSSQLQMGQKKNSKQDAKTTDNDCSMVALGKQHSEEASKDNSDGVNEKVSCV
KiSS-1 receptor (Homo sapiens), sequence (Q969F8 whole entry, looked up): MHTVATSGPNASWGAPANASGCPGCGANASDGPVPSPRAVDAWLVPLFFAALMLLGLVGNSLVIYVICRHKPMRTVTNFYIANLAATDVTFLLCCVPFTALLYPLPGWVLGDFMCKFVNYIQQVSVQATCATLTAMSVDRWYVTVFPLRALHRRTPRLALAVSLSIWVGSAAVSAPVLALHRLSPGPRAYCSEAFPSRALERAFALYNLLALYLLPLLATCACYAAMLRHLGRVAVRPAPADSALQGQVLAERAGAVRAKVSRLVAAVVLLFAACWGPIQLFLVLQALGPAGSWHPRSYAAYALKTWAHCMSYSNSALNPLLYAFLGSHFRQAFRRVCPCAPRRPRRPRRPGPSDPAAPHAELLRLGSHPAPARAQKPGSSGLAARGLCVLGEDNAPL
Beta-2 adrenergic receptor (Homo sapiens), sequence (P07550 whole entry, looked up): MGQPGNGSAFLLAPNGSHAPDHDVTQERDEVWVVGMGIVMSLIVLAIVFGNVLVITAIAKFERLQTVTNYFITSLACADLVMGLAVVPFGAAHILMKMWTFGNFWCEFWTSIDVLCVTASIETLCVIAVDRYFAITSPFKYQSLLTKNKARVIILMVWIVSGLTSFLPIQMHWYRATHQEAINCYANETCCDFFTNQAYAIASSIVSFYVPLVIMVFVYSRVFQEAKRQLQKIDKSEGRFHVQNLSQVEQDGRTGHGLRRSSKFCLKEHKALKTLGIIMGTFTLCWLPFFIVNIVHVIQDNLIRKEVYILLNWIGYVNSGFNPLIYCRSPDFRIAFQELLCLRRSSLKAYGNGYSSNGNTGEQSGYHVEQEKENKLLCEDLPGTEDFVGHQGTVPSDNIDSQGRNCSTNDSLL

On to `ClCC(Cl)CCl`, for which the Potency entry in assay [1], in [2], in assay [3], in [4], in assay [5] and in [6] was “inactive” each time. Further, the Potency entry in [7], in assay [8], in assay [9], in [10], in assay [11] and in [12] was “inactive” in each case. Moreover, the Potency result in assay [13], in [14], in assay [15], in [16], in assay [17] and in assay [18] was “inactive” each time.

For the molecule `Nc1ccccc1`, the Potency entry in [1], in assay [2], in [3], in assay [4], in [5] and in assay [6] was “inactive” throughout. The Potency entry in assay [7], in assay [8], in [9], in [10], in [11] and in assay [13] was “inactive” in each case. Also, the Potency result in assay [14], in assay [15], in [19], in [17] and in assay [18] was “inactive” each time.

With `Nc1cccc(Cl)c1`, the Potency entry in [1], in assay [2], in assay [3], in assay [4], in assay [5] and in assay [6] was “inactive” in each case. The Potency entry in assay [7], in assay [8], in assay [10], in assay [11], in [12] and in assay [13] was “inactive” throughout. In addition, the Potency entry in assay [14], in assay [15], in assay [16], in [19], in assay [17] and in assay [18] was “inactive” each time.

Turning to `CCCCc1c(C)nc(NCC)[nH]c1=O`, the Potency result in assay [1], in assay [2], in assay [3], in [4], in assay [5] and in assay [7] was “inactive” throughout. Besides, the Potency entry in assay [8], in [9], in assay [10], in assay [11], in [12] and in [13] was “inactive” each time. Besides, the Potency entry in assay [14], in assay [15], in [16], in [19], in assay [17] and in assay [18] was “inactive” each time.

`C[C@]12CC[C@H]3[C@@H](CCC4=CC(=O)CC[C@@H]43)[C@@H]1CC[C@@H]2O`: the Potency result in assay [1], in [2], in assay [3], in [4], in assay [5] and in [6] was “inactive” each time. In addition, the Potency result in assay [7], in assay [8], in assay [9], in assay [15], in assay [19] and in [17] was “inactive” each time. Also, the Potency entry in assay [18] was “inactive”.

On to `CN=C=S`, for which the Potency entry in [1], in [2], in assay [3], in assay [4], in assay [5] and in assay [6] was “inactive” in each case. Also, the Potency entry in assay [7], in assay [8], in assay [10], in assay [12], in [14] and in assay [15] was “inactive” each time. For the same molecule, the Potency entry in assay [16], in assay [19], in assay [17] and in assay [18] was “inactive” each time. The Potency in assay [11] was 44 µM (active) and inactive.

Turning to `Nc1nc(N)nc(NC2CC2)n1`, the Potency result in assay [1], in [2], in assay [3], in assay [4], in assay [6] and in assay [7] was “inactive” each time. The Potency result in assay [8], in assay [9], in [14], in assay [15], in [16] and in [19] was “inactive” throughout. Besides, the Potency entry in [17] and in [18] was “inactive” in each case.
